Bioassay records from PubChem BioAssay.
The list is not random: actives were taken first. Their share in the collection is about 4.6%.
tim10-1 inh: tim10-1 yeast growth inhibition; AID 463190; S. cerevisiae tim10-1 ts strain growth, BacTiter-Glo, 24 h; hit rate 2.2% among 330,000; inhibition, % at 20 µM;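 active = inhibition of at least 40%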;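 also: mutant grown at 25 °C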
TIM10 inh: inhibits growth of TIM10 yeast strain; inhibition, % at 10 µM; S. cerevisiae TIM10 strain growth, BacTiter-Glo luminescence, 24 h; AID 463195; hit rate 1.4% among 330,000;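 active = inhibition of 40% or more at the single tested concentration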;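 also: wild-type TIM10 isogenic control strain grown at permissive 25 °C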
NLRP3 yeast inh: NALP3 inhibition in yeast. Yeast reconstituted NLRP3/ASC/caspase-1, beta-gal luminescence, 24 h. inhibition, % at 10 µM. hit rate 0.39% among 330,000. AID 2825;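 active = inhibition of 50% or more; inactive = inhibition below 50%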
PfHsp90 set2: inhibits growth of yeast expressing Plasmodium falciparum Hsp90; S. cerevisiae expressing PfHsp90, BacTiter-Glo ATP, 48 h; yeast lacking PDR1 and PDR3 efflux regulators; inhibition, % at 9.4 µM; hit rate 0.32% among 310,000; AID 504621;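 active = every replicate shows inhibition above about 80%, whatever the replicate mean, limit read from the data; inconclusive = mean inhibition reaches the set limit but some replicate falls short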
tim23-1 inh: tim23-1 yeast growth inhibition; S. cerevisiae tim23-1 growth, BacTiter-Glo luminescence, 24 h; inhibition, % at 20 µM; hit rate 1.3% among 330,000;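 active = growth inhibition of the mutant yeast at or above 50%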;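 also: temperature-sensitive mutant grown at 25 °C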
SKKanGAS inh: blocks kanamycin growth of S. pyogenes SKKanGAS strain; BacTiter-Glo, 6 h; inhibition, % at 7.5 µM; hit rate 1.3% among 300,000; AID 1662;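 active = mean replicate score, as percent of positive control median, at least 50; inconclusive = mean below 50 but one replicate at or above 50; inactive = mean and every replicate below 50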;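 also: strain carries kanamycin resistance gene driven by streptokinase promoter and grows in 40 µg/ml kanamycin; loss of luminescence reflects streptokinase promoter inhibition or plain growth inhibition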
tim23-1 confirm: confirmation of tim23-1 mutant yeast growth inhibitors. shares compounds with tim23-1 inh. S. cerevisiae tim23-1 growth, BacTiter-Glo luminescence, 24 h. inhibition, % at 20 µM. hit rate 83% among 4,400;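 active = inhibition above about 39% in either of two replicate wells at 20 µM, limit read from the data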;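 also: temperature-sensitive tim23-1 mutant grown at 25 °C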
A number is an active result; 0 = inactive; ? = inconclusive; - = no result shown.

SMILES	tim10-1 inh	TIM10 inh	NLRP3 yeast inh	PfHsp90 set2	tim23-1 inh	SKKanGAS inh	tim23-1 confirm
Cc1ccc(COc2ccsc2-c2n[nH]c(=S)n2C)cc1	0	0	0	0	0	0	-
OC(COc1ccc(Cl)c2ccccc12)CN1CCN(c2ccccn2)CC1 (stereo unspecified)	0	0	0	0	63.0	0	0
O=C(COC(=O)/C=C/c1cccs1)NC1CC1	0	0	0	0	0	0	-
COc1ccc(N=N/C(=C\O)C(=O)c2ccco2)cc1	0	0	0	0	50	0	58
COC(=O)c1ccccc1NC(=O)CSc1nnnn1C1CCCCC1	0	0	0	0	0	0	-
COc1ccc(C2Nc3cccc4cccc(c34)N2)cc1Br	0	0	0	0	56	0	55
O=c1cc(CO)oc(CN2CCN(CCO)CC2)c1O	0	0	0	0	95	0	0
C/C(Cn1nc([N+](=O)[O-])cc1C)=N\NC(=O)COc1c(Cl)cc(Cl)cc1Cl	0	0	0	0	0	0	-
COc1cc2ccccc2cc1C(=O)Nc1ccc(C)cc1	0	0	0	0	59	0	64
COc1ccc(-n2nc(C(=O)NCC(=O)NCCN(C)C)c3ccccc3c2=O)cc1	0	0	0	0	0	0	-
Cc1ccc(NC(=O)c2ccccc2OCC(=O)Nc2cccc(Cl)c2C)nc1	0	0	0	-	0	0	-
CCc1c(C)nc2cc(-c3ccc(OC)c(OC)c3)nn2c1NCC1CC1	0	0	0	0	69	0	46
CCC1CCc2sc(C(=O)N(C)CC(=O)Nc3ccc(OC)cc3)cc2C1 (stereo unspecified)	0	0	0	0	50.6	0	45.0
Cc1cccc(NC(=O)/C(C#N)=C\c2ccc(C(=O)O)cc2)c1	0	0	0	0	0	0	-
Cc1ccc(-n2c(-c3ccccc3)n[nH]c2=S)cc1	0	0	0	0	0	0	-
O=C(CCl)c1ccc(Cc2ncc(C(F)(F)F)cc2Cl)s1	0	0	0	-	52	55	0
Cc1cc(C#N)c2ccccc2n1	0	0	0	0	0	0	-
Cc1cc(Nc2ccccc2)nc(NCc2ccccc2)n1	0	0	0	0	0	0	-
CCC1(c2ccccc2)SC(N)=NC1=O (stereo unspecified)	-	-	-	0	-	-	-
O=C(CCSc1ccc(Cl)cc1)NC12CC3CC(CC(C3)C1)C2	0	0	0	0	52	0	46
COc1cccc(CN(C)C(=O)c2ccccc2SCC(=O)N2CCCC2)c1	0	0	0	-	0	0	-
CCCCC(=O)NC(c1ccccc1Cl)c1ccc2cccnc2c1O (stereo unspecified)	0	0	0	0	53	69	49
S=c1[nH]nc(COc2ccc(Cl)cc2)n1-c1ccc(Cl)cc1	0	0	0	0	51	0	41
CC(c1ccccc1)n1c(-c2cccs2)nc2c(c(=O)c3ccccc3n2C)c1=O (stereo unspecified)	0	0	0	-	51.5	0	0
Cc1c(C(=O)NCc2ccoc2)oc2ccc3c(c12)C(=O)CC(C)(C)O3	0	0	0	0	51.8	0	52.8
SMILES	tim10-1 inh	TIM10 inh	NLRP3 yeast inh	PfHsp90 set2	tim23-1 inh	SKKanGAS inh	tim23-1 confirm
O=C(c1ccc2nc[nH]c2c1)N1CCN(c2cccc(C(F)(F)F)c2)CC1	0	0	0	0	0	0	-
Cc1cc(C(=O)Nc2ncn[nH]2)ccc1[N+](=O)[O-]	0	0	0	-	0	0	-
Cn1nnnc1Sc1ncnc2scc(-c3cccc(C(F)(F)F)c3)c12	0	0	0	0	53.3	-	45.9
CN(C)c1ccc(/C=C/C(=O)c2c(O)c3ccccc3oc2=O)cc1	0	0	0	0	0	0	-
COc1ccc(C(=O)COC(=O)c2cncc(Br)c2)cc1	0	0	0	0	65	-	75
Clc1ccccc1-c1ccc2ncnc(NCc3cccs3)c2c1	0	0	0	0	54.2	-	0
Cc1ccc(S(=O)(=O)NCCC(=O)NC2CCCCCC2)cc1	0	0	0	-	0	-	-
CN(C)c1nc(N)c([N+](=O)[O-])c(N2CCCCCC2)n1	0	0	0	0	54	0	39
Cc1cccc(-c2ccc3ncnc(NCc4cccs4)c3c2)c1	0	0	0	0	0	-	-
COc1ccc(NC(=O)C(CC(=O)O)Cc2ccc(C)cc2)cc1 (stereo unspecified)	0	0	0	-	0	0	-
CCOc1ccc(NC(=O)CN(C)C(=O)c2cccnc2Sc2ccccc2Cl)cc1OCC	0	0	0	-	0	0	-
COc1cccc(NC(=O)N2CCN(c3nc(-c4cccc(OC)c4)cs3)CC2)c1	0	0	0	0	0	0	-
O=C(c1cc2c(s1)-c1ccccc1OC2)N1CCc2ccccc2C1	0	0	0	0	0	0	-
Cc1cc(=O)oc2c1c(C(F)(F)F)nn2-c1ccccc1	0	0	0	0	50	0	55
Nc1ncnc2c1ncn2[C@@H]1O[C@H](CO)C[C@@H]1O	0	0	0	-	56	0	59
COc1ccc(C(C)C)cc1S(=O)(=O)NC1CCCC1	0	0	0	0	0	0	-
Oc1ccc2ccccc2c1/C=N/Nc1nnc(-c2ncc[nH]2)c2ccccc12	0	0	0	122	69	97	65
CCOC(=O)C1=CN(Cc2cccc(F)c2)S(=O)(=O)N(C)C1c1cccc(OC)c1 (stereo unspecified)	0	0	-	0	52.2	-	0
CCCOC(=O)Nc1cc(OC)ccc1[N+](=O)[O-]	0	0	0	0	0	0	-
CCN(CC)c1ccc(C(=O)N/N=C/c2ccccc2OC(F)F)cc1	0	0	0	0	56	0	66
Cc1onc(-c2ccccc2Cl)c1C(=O)N(C)Cc1ccccc1	0	0	0	0	0	0	-
COc1cc(C)c(S(=O)(=O)N2CCOCC2)cc1C	0	0	0	0	0	0	-
CCN(CC)S(=O)(=O)c1ccc(C(=O)OCn2nnc3ccccc3c2=O)cc1	0	0	0	0	70.4	0	56.1
CCN(CC)c1ccc(/C=N/NC(=O)c2ccc3c(c2)OCCO3)cc1	0	0	0	0	59	0	57
CCOc1ccc(CNC(=O)C(=O)c2cn(CC(=O)N3CCOCC3)c3ccccc23)cc1OC	0	0	0	0	0	0	-
O=C(CSc1nnnn1C1CCCC1)c1ccc2c(c1)OCCO2	0	0	0	0	53	0	46
O=C(Nc1ccc(NC(=S)NC(=O)c2ccccc2F)cc1)c1cccs1	0	0	0	0	51	0	50
CCOc1ccccc1N1CCN(C(=O)c2cn(CC3CCCCC3)nn2)CC1	0	0	0	0	0	0	-
